Measured values taken from the supplement of paper PMC11732987, “Enantioselective OTUD7B fragment discovery through chemoproteomics screening and high-throughput optimisation” (Communications Chemistry, 2025).
A number with no mark means an inactive call.

What was measured:
Test in all cases: log2 ratio of Biotin-Ahx-Ub-VS probe labelling (fragment/DMSO); higher = less target engagement (more negative = stronger competition), active = hit call of the paper (q ≤ 0.05, log2 ratio ≤ -1)
Conditions in all cases: compound concentration: 200 uM; treatment time: 3 h
[1] = target: T1, ALG13 (UniProt Q9NP73)
T1 sequence (whole entry): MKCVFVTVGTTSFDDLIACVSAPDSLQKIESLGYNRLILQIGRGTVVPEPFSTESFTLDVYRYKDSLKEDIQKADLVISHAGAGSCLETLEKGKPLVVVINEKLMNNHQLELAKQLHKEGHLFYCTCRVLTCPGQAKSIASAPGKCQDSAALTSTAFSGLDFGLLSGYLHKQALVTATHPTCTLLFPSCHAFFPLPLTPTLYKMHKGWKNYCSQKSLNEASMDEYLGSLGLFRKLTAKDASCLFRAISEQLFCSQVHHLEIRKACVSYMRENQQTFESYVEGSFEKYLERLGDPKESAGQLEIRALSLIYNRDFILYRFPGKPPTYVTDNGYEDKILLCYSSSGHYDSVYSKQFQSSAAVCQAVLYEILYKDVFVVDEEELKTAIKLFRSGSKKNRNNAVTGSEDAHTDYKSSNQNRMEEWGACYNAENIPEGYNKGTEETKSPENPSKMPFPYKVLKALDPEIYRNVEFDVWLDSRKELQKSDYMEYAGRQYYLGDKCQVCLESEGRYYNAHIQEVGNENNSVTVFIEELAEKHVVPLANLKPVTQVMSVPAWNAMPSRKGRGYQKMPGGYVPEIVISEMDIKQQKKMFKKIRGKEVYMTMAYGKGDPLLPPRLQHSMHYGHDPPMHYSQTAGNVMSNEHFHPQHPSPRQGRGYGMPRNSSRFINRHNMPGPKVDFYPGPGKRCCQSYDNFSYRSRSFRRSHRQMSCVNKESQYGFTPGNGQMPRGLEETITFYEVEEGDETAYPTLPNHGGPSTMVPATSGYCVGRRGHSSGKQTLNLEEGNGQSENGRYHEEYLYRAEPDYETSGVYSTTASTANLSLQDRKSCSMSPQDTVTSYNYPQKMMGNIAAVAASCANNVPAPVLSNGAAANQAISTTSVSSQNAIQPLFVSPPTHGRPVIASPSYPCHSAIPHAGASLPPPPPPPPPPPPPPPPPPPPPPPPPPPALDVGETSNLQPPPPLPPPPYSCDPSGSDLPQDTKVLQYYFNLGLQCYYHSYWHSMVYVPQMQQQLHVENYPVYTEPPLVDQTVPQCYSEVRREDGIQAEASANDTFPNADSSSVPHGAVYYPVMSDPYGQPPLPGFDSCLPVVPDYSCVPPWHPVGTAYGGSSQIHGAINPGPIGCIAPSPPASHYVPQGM
Summary of the method: (§1)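 Fragment (200 µM) or vehicle was incubated for 3 h with triplicate HEK293T lysate samples of 495 µg, which were then treated with Biotin-Ahx-Ub-VS at 0.5 µM final for 1 h. Labelled DUBs were enriched on NeutrAvidin, digested with LysC and trypsin, and analysed by diaPASEF LC-MS/MS. Values are average log2 fragment/vehicle ratios from an unpaired t-test on global-median-normalised Spectronaut label-free quantities, using proteins with ≥2 unique peptides.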

[2] = target: ATXN3 (UniProt P54252)
Sequence of ATXN3 (P54252 whole entry): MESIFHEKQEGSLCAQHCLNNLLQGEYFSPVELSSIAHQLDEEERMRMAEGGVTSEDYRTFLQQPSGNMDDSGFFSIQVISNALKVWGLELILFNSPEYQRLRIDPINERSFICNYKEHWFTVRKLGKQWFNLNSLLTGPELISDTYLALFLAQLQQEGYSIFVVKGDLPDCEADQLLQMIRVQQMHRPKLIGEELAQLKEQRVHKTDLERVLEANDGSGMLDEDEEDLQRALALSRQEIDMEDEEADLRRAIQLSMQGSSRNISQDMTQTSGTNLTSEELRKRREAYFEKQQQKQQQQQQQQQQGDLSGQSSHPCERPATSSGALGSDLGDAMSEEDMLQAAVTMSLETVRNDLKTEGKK
Summary of the method: as §1

[3] = target: T2, BAP1 (UniProt Q92560)
T2 sequence (whole entry): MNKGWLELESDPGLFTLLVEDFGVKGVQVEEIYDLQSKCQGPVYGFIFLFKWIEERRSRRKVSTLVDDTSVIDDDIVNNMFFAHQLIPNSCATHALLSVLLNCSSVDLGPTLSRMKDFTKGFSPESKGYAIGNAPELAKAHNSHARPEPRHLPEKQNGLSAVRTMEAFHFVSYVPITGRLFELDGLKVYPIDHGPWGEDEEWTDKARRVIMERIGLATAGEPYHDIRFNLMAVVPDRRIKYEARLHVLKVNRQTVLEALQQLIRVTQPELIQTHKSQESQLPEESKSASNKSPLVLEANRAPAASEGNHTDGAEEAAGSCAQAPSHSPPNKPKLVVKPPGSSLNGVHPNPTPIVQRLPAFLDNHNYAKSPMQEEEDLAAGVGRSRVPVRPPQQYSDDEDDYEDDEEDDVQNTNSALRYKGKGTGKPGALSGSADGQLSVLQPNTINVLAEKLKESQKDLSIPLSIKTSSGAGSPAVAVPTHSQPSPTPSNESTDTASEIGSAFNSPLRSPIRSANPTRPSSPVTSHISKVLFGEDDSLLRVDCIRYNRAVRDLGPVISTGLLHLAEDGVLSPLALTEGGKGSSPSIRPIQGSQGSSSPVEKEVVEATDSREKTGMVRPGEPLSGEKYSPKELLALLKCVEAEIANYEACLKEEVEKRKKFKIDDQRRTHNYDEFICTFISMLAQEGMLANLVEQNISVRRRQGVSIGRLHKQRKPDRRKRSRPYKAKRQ
Summary of the method: as §1

[4] = target: EIF3F (UniProt O00303)
Sequence of EIF3F (O00303 whole entry): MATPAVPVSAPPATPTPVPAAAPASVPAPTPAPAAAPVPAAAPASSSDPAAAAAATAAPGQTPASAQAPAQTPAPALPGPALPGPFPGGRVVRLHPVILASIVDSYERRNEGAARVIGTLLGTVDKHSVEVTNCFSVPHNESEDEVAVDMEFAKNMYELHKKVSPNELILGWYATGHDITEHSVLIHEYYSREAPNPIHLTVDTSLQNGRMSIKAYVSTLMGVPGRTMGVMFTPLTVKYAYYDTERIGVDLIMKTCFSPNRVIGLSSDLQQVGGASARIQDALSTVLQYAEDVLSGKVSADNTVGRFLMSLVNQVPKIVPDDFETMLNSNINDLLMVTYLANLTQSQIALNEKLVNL
Summary of the method: as §1

[5] = target: EIF3H (UniProt O15372)
Sequence of EIF3H (O15372 whole entry): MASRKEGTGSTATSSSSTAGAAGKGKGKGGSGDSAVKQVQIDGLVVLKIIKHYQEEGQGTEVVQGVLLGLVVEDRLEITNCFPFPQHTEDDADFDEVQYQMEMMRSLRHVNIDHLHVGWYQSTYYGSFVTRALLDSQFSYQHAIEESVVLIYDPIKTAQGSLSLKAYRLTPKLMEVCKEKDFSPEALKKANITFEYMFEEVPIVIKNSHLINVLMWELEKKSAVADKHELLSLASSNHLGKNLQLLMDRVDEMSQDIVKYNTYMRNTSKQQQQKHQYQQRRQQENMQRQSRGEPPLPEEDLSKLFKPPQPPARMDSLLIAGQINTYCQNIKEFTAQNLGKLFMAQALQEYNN
Summary of the method: as §1

[6] = target: T3, FAM105A (UniProt Q9NUU6)
T3 sequence (whole entry): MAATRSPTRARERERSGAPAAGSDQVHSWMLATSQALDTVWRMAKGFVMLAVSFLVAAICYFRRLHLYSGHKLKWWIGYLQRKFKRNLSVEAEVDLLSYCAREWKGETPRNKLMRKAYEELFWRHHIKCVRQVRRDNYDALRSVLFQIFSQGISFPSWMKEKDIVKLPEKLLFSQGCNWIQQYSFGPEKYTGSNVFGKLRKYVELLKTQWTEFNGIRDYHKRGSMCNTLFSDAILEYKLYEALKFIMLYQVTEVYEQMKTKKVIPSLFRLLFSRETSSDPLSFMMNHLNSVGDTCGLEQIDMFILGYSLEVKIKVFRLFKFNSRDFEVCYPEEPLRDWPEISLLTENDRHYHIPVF
Summary of the method: as §1

[7] = target: OTUB1 (UniProt Q96FW1)
Sequence of OTUB1 (Q96FW1 whole entry): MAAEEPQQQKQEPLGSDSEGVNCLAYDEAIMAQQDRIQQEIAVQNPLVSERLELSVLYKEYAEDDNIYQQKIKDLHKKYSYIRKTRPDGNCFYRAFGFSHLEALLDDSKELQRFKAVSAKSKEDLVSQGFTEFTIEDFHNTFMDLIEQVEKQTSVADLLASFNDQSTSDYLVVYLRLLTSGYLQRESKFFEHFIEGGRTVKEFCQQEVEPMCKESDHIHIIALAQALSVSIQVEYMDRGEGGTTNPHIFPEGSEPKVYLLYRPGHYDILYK
Summary of the method: as §1

[8] = target: T4, OTUD4 (UniProt Q01804)
T4 sequence (whole entry): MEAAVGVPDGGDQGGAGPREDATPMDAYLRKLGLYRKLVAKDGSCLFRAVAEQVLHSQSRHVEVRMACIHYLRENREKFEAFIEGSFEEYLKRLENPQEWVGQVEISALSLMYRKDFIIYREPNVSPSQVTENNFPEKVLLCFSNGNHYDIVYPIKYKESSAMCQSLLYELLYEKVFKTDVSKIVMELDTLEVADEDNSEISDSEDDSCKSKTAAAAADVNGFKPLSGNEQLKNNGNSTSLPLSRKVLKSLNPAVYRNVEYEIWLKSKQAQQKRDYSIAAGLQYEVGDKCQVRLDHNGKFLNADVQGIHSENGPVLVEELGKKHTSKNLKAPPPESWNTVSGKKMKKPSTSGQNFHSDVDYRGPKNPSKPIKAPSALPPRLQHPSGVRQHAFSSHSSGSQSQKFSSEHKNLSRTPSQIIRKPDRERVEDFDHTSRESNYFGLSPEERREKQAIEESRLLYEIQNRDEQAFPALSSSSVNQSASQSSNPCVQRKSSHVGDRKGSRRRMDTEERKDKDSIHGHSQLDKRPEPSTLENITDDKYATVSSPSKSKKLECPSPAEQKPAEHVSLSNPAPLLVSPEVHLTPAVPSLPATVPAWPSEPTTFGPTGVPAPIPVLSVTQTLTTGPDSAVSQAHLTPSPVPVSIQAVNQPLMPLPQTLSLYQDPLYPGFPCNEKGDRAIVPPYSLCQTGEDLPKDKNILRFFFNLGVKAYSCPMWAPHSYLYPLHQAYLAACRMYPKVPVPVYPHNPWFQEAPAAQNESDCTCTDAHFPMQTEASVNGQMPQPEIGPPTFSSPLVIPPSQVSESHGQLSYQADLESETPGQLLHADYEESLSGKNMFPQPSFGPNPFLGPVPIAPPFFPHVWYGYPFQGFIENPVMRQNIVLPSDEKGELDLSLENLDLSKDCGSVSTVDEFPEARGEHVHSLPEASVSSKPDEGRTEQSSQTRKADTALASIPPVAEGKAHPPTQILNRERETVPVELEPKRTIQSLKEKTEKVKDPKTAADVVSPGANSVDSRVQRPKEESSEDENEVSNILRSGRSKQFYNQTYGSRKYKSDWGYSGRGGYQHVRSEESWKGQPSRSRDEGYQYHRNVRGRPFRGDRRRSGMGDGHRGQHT
Summary of the method: as §1

[9] = target: T5, OTUD5 (UniProt Q96G74)
T5 sequence (whole entry): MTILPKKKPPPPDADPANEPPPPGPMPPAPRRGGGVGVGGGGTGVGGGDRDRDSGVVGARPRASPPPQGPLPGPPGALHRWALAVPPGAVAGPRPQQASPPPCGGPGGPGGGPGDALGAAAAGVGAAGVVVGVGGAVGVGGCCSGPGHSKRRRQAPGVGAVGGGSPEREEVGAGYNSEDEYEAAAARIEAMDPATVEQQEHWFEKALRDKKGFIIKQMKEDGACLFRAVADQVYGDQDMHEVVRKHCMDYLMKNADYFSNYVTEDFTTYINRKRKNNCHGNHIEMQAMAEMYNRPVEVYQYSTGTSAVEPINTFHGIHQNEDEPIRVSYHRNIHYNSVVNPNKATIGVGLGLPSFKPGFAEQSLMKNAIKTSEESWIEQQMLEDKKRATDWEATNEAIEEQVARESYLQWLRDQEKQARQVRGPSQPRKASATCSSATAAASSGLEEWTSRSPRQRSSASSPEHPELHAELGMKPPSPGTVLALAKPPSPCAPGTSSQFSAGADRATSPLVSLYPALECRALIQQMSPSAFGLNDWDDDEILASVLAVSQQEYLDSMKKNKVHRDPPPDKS
Summary of the method: as §1

Cl.Cn1c(CNC(=O)CCl)nc2cccnc21
log2 ratio of Biotin-Ahx-Ub-VS probe labelling [1]: 0.0884
log2 ratio of Biotin-Ahx-Ub-VS probe labelling [2]: -0.424
log2 ratio of Biotin-Ahx-Ub-VS probe labelling [3]: -1.32 (active)
log2 ratio of Biotin-Ahx-Ub-VS probe labelling [4]: -0.0906
log2 ratio of Biotin-Ahx-Ub-VS probe labelling [5]: 0.0923
log2 ratio of Biotin-Ahx-Ub-VS probe labelling [6]: -0.0642
log2 ratio of Biotin-Ahx-Ub-VS probe labelling [7]: -0.136
log2 ratio of Biotin-Ahx-Ub-VS probe labelling [8]: -0.388
log2 ratio of Biotin-Ahx-Ub-VS probe labelling [9]: -0.323
